Assay results as given in PubChem BioAssay AID1159580 (chemical genetic matrix, 2015).
About 2,000 (36%) of roughly 5,500 compounds were called active. Another 18% or so got no clear call; they are omitted. No stated cut-off is given here; in the data, active means normalized growth mostly below about 0.91 (no sharp cut-off); inconclusive means no clear call, values can overlap the other calls; inactive means mostly above about 0.92. This is one part of the list.

Assay: chemical genetic growth profiling, strain panel (AID 1159580);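 further: tested at 20 µM; growth read once vehicle control cultures reached saturation at 30 °C; 1 = growth at the plate median or of vehicle wells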
Conditions: S. cerevisiae deletion strains, growth OD
[1] = locus YHR030C, strain SLT2, stronger effect = lower value
[2] = locus YHR079C, strain IRE1, stronger effect = lower value
[3] = locus YJL095W, strain BCK1, stronger effect = lower value
[4] = locus YJR066W, strain TOR1, stronger effect = lower value
[5] = locus YLR113W, strain HOG1, stronger effect = lower value
[6] = locus YNL183C, strain NPR1, stronger effect = lower value
[7] = locus YOR231W, strain MKK1, stronger effect = lower value
[8] = locus YPL256C, strain CLN2, stronger effect = lower value

Measured: normalized growth

CCCc1c(C(=O)Sc2ccccn2)cnn1-c1ccc(Cl)cc1
inactive: locus YAR019C, strain CDC15, stronger effect = lower value 0.957 | locus YBL105C, strain PKC1, stronger effect = lower value 0.962 | locus YBR135W, strain CKS1, stronger effect = lower value 0.957 | locus YBR136W, strain MEC1, stronger effect = lower value 0.964 | locus YBR160W, strain CDC28, stronger effect = lower value 0.944 | locus YDL017W, strain CDC7, stronger effect = lower value 0.963 | locus YDL028C, strain MPS1, stronger effect = lower value 0.966 | locus YDL101C, strain DUN1, stronger effect = lower value 0.964 | locus YDL108W, strain KIN28, stronger effect = lower value 0.955 | locus YDL132W, strain cdc53, stronger effect = lower value 0.95 | locus YDL214C, strain PRR2, stronger effect = lower value 0.861 | locus YDR052C, strain DBF4, stronger effect = lower value 0.962 | locus YDR054C, strain cdc34, stronger effect = lower value 0.948 | locus YDR226W, strain ADK1, stronger effect = lower value 0.959 | locus YDR477W, strain SNF1, stronger effect = lower value 0.876 | locus YER123W, strain YCK3, stronger effect = lower value 0.847 | locus YER133W, strain GLC7, stronger effect = lower value 0.878 | locus YFL009W, strain cdc4, stronger effect = lower value 0.957 | locus YFL029C, strain CAK1, stronger effect = lower value 0.948 | locus YFR003C, strain YPI1, stronger effect = lower value 0.955 | locus YFR019W, strain FAB1, stronger effect = lower value 0.908 | locus YFR028C, strain CDC14, stronger effect = lower value 0.955 | locus YGR040W, strain KSS1, stronger effect = lower value 0.845 | locus YGR052W, strain FMP48, stronger effect = lower value 0.919 | locus YGR092W, strain DBF2, stronger effect = lower value 0.879 | [1] 0.933 | [2] 0.931 | locus YHR082C, strain KSP1, stronger effect = lower value 0.907 | locus YHR205W, strain SCH9, stronger effect = lower value 0.93 | locus YIL147C, strain SLN1, stronger effect = lower value 0.967 | [3] 0.951 | locus YJL128C, strain PBS2, stronger effect = lower value 0.932 | locus YJL157C, strain FAR1, stronger effect = lower value 0.849 | locus YJR016C, strain ILV3, stronger effect = lower value 0.955 | locus YJR066W, strain TOR1 (second series), stronger effect = lower value 0.822 | [4] 0.87 | locus YKL048C, strain ELM1, stronger effect = lower value 0.911 | locus YKL067W, strain YNK1, stronger effect = lower value 0.885 | locus YKL101W, strain HSL1, stronger effect = lower value 0.912 | locus YKL193C, strain SDS22, stronger effect = lower value 0.961 | locus YKL203C, strain TOR2, stronger effect = lower value 0.942 | locus YLR133W, strain CKI1, stronger effect = lower value 0.912 | locus YLR403W, strain SFP1, stronger effect = lower value 0.861 | locus YML070W, strain DAK1, stronger effect = lower value 0.869 | locus YMR001C, strain CDC5, stronger effect = lower value 0.953 | locus YMR205C, strain PFK2 (second series), stronger effect = lower value 0.932 | locus YMR277W, strain FCP1, stronger effect = lower value 0.964 | locus YNL006W, strain LST8, stronger effect = lower value 0.98 | locus YNL020C, strain ARK1, stronger effect = lower value 0.911 | locus YNL161W, strain CBK1, stronger effect = lower value 0.955 | [6] 0.881 | locus YNL207W, strain RIO2, stronger effect = lower value 0.955 | locus YNL222W, strain SSU72, stronger effect = lower value 0.957 | locus YNL307C, strain MCK1 (second series), stronger effect = lower value 0.912 | locus YOL078W, strain AVO1, stronger effect = lower value 0.957 | locus YOL136C, strain PFK27, stronger effect = lower value 0.878 | locus YOR061W, strain CKA2, stronger effect = lower value 0.898 | locus YOR119C, strain RIO1, stronger effect = lower value 0.947 | [7] 0.897 | locus YOR329C, strain SCD5, stronger effect = lower value 0.957 | locus YPL031C, strain PHO85, stronger effect = lower value 0.903 | locus YPL153C, strain RAD53, stronger effect = lower value 0.899 | locus YPL204W, strain HRR25, stronger effect = lower value 0.895 | locus YPL209C, strain IPL1, stronger effect = lower value 0.952 | locus YPR025C, strain CCL1, stronger effect = lower value 0.954 | locus YPR106W, strain ISR1, stronger effect = lower value 0.95 | locus YPR111W, strain DBF20, stronger effect = lower value 0.937 | strain NNK1, stronger effect = lower value 0.961 | strain TSCII, stronger effect = lower value 0.955
active: [5] 0.804 | [8] 0.755

CN(C)CCOc1ccc(/C(=C(/CCCl)c2ccccc2)c2ccccc2)cc1
inactive: [6] 0.85 | [8] 0.835
active: locus YAL021C, strain ccr4, stronger effect = lower value 0.0628 | locus YAL026C, strain drs2, stronger effect = lower value 0.0599 | locus YAL030W, strain snc1, stronger effect = lower value 0.0605 | locus YBL061C, strain skt5, stronger effect = lower value 0.0647 | locus YBR009C, strain hhf1, stronger effect = lower value 0.0629 | locus YBR023C, strain chs3, stronger effect = lower value 0.0684 | locus YBR171W, strain sec66, stronger effect = lower value 0.1 | locus YBR231C, strain swc5, stronger effect = lower value 0.0672 | locus YBR279W, strain paf1, stronger effect = lower value 0.0678 | locus YCL011C, strain gbp2, stronger effect = lower value 0.0647 | locus YCL016C, strain dcc1, stronger effect = lower value 0.0711 | locus YCL061C, strain MRC1, stronger effect = lower value 0.107 | locus YCL069W, strain vba3, stronger effect = lower value 0.071 | locus YCR088W, strain abp1, stronger effect = lower value 0.0709 | locus YDL005C, strain med2, stronger effect = lower value 0.0725 | locus YDL040C, strain nat1, stronger effect = lower value 0.0985 | locus YDR001C, strain nth1, stronger effect = lower value 0.0873 | locus YDR069C, strain doa4, stronger effect = lower value 0.0653 | locus YDR137W, strain rgp1, stronger effect = lower value 0.0958 | locus YDR159W, strain sac3, stronger effect = lower value 0.0868 | locus YDR195W, strain ref2 0.126 | locus YDR297W, strain sur2, stronger effect = lower value 0.0624 | locus YDR334W, strain swr1, stronger effect = lower value 0.0691 | locus YDR335W, strain msn5, stronger effect = lower value 0.0647 | locus YDR392W, strain spt3, stronger effect = lower value 0.0935 | locus YEL003W, strain gim4, stronger effect = lower value 0.0736 | locus YEL037C, strain rad23, stronger effect = lower value 0.0691 | locus YEL061C, strain CIN8 (second series), stronger effect = lower value 0.0848 | locus YER015W, strain faa2, stronger effect = lower value 0.0621 | locus YER016W, strain bim1, stronger effect = lower value 0.0811 | locus YER111C, strain swi4, stronger effect = lower value 0.0861 | locus YER155C, strain BEM2 (second series), stronger effect = lower value 0.107 | locus YFR010W, strain ubp6, stronger effect = lower value 0.069 | locus YGL167C, strain pmr1, stronger effect = lower value 0.0724 | locus YGL173C, strain kem1, stronger effect = lower value 0.0697 | locus YGL227W, strain vid30, stronger effect = lower value 0.0851 | locus YGL240W, strain doc1, stronger effect = lower value 0.0984 | locus YGL253W, strain hxk2, stronger effect = lower value 0.0578 | locus YHR013C, strain ard1, stronger effect = lower value 0.111 | locus YHR027C, strain rpn1, stronger effect = lower value 0.063 | [1] 0.711 | [2] 0.837 | locus YHR142W, strain chs7, stronger effect = lower value 0.0764 | locus YJL092W, strain hpr5, stronger effect = lower value 0.0832 | locus YJL095W, strain BCK1 (second series), stronger effect = lower value 0.0582 | [3] 0.648 | locus YJL115W, strain asf1, stronger effect = lower value 0.118 | locus YJL129C, strain trk1, stronger effect = lower value 0.0917 | locus YJL154C, strain vps35, stronger effect = lower value 0.0755 | locus YJL164C, strain tpk1, stronger effect = lower value 0.0629 | locus YJL166W, strain qcr8, stronger effect = lower value 0.0637 | locus YJL187C, strain SWE1, stronger effect = lower value 0.0638 | [4] 0.819 | locus YKL160W, strain elf1, stronger effect = lower value 0.079 | locus YKR026C, strain gcn3, stronger effect = lower value 0.106 | locus YKR091W, strain srl3, stronger effect = lower value 0.0783 | locus YLL001W, strain dnm1, stronger effect = lower value 0.0676 | locus YLL026W, stronger effect = lower value 0.0624 | locus YLL041C, strain sdh2, stronger effect = lower value 0.0691 | locus YLR027C, strain aat2, stronger effect = lower value 0.0598 | [5] 0.791 | locus YLR221C, strain rsa3, stronger effect = lower value 0.0691 | locus YLR258W, strain gsy2, stronger effect = lower value 0.0661 | locus YLR262C, strain YPT6 (second series), stronger effect = lower value 0.0861 | locus YLR320W, strain mms22, stronger effect = lower value 0.0789 | locus YLR342W, strain FKS1, stronger effect = lower value 0.0712 | locus YLR357W, strain rsc2, stronger effect = lower value 0.148 | locus YLR370C, strain arc18, stronger effect = lower value 0.0617 | locus YLR384C, strain iki3, stronger effect = lower value 0.078 | locus YML120C, strain ndi1, stronger effect = lower value 0.0751 | locus YMR058W, strain fet3, stronger effect = lower value 0.064 | locus YMR125W, strain sto1, stronger effect = lower value 0.0872 | locus YMR129W, stronger effect = lower value 0.0788 | locus YMR205C, strain PFK2, stronger effect = lower value 0.0858 | locus YMR231W, strain pep5, stronger effect = lower value 0.0638 | locus YNL071W, strain lat1, stronger effect = lower value 0.0628 | locus YNL209W, strain ssb2, stronger effect = lower value 0.0599 | locus YNL248C, strain rpa49, stronger effect = lower value 0.166 | locus YNL322C, strain KRE1 (second series), stronger effect = lower value 0.433 | locus YNR049C, strain mso1, stronger effect = lower value 0.0725 | locus YOR001W, strain rrp6, stronger effect = lower value 0.0831 | locus YOR070C, strain gyp1, stronger effect = lower value 0.0593 | locus YOR080W, strain dia2, stronger effect = lower value 0.0814 | locus YOR083W, strain WHI5, stronger effect = lower value 0.0673 | locus YOR106W, strain vam3, stronger effect = lower value 0.117 | [7] 0.791 | locus YOR265W, strain rbl2, stronger effect = lower value 0.0684 | locus YOR270C, strain vph1, stronger effect = lower value 0.0918 | locus YOR290C, strain snf2, stronger effect = lower value 0.0929 | locus YPL051W, strain arl3, stronger effect = lower value 0.0673 | locus YPL078C, strain atp4, stronger effect = lower value 0.0865 | locus YPL106C, strain sse1, stronger effect = lower value 0.1 | locus YPL240C, strain hsp82, stronger effect = lower value 0.0664
